Shown are actives, neighbours in structure and some others; about 4% of the full set was active somewhere.
MITF TRPM1 HTS: activators of MITF-driven TRPM1 promoter activity in SK-MEL-5 cells; AID 588334; SK-MEL-5 TRPM1-promoter luciferase, 24 h; % of positive control, neutral wells = 0; activation, % at 12.5 µM; 300,000 compounds, 0.75% hits;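 active means mean activation of at least 80% with every replicate also reaching 80%; inconclusive means mean reaches 80% but some replicate falls short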;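 further: 0% = neutral control wells and 100% = parthenolide positive control wells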
EWS-Fli block: EWS/Fli transcriptional activity inhibition; 350,000 compounds, 0.67% hits; inhibition, % at 12.6 µM; A673 NR0B1-luciferase reporter, viability-normalised;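 active means mean inhibition of at least 50% after viability correction, with every replicate also passing that limit; inconclusive means mean reaches 50% but only one of two replicates passes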;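 further: firefly luciferase signal divided by Alamar Blue viability fluorescence both relative to DMSO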
Wnt act: activators of Wnt/beta-catenin signaling; activation, % at 9.35 µM; 300,000 compounds, 1.2% hits; Wnt/beta-catenin reporter cell assay, activator, plate reader; in the data active means activation above about 30%, passing the limit was not always enough; inconclusive means no clear call, values can overlap the other calls;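 further: 0% = neutral control wells and 100% = positive control wells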
PAX8 inh HTS: lowers PAX8-driven luciferase in RMG-I cells; RMG-I TPO-luciferase reporter, SteadyGlo, 24 h; inhibition, % at 12.6 µM; 360,000 compounds, 1.2% hits;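 active means mean replicate inhibition at least 60% with every replicate also reaching 60%; inconclusive means only one of the two criteria is met; inactive means mean below 60% and not all replicates reaching 60%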;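 further: luciferase light reporting Pax8 driven TPO promoter activity; plate controls were median of neutral control wells for no effect and mitoxantrone controls for full effect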
TRPM1 prom inh: reduces MITF-dependent TRPM1 promoter luciferase signal | 330,000 compounds, 0.83% hits | AID 488899 | inhibition, % at 12.5 µM | SK-MEL-5 TRPM1 promoter luciferase, 24 h;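 active means mean inhibition across replicates of 60% or more, whatever share of single replicates reaches that level; inconclusive means some that reach 60%, reason not given; inactive means mean inhibition across replicates below 60%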
esBAF inh: SWI/SNF esBAF complex inhibition. reporter increase, % at 12.5 µM. 350,000 compounds, 2% hits. mouse ES cells, Bmi1-luciferase knock-in reporter, 24 h; 100% = twice the neutral-well signal. AID 602393; in the data active means activation above about 40%; inconclusive means no clear call, values can overlap the other calls;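 further: 0% = median of the plate's neutral control wells and 100% = double that signal; a rise in the Bmi1 reporter signal indicates esBAF inhibition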
* hit, by the source's call; ? = inconclusive; . = no result shown.

SMILES	MITF TRPM1 HTS	EWS-Fli block	Wnt act	PAX8 inh HTS	TRPM1 prom inh	esBAF inh
Cc1c(C#N)c(O)n(CCO)c(=O)c1N=Nc1ccc2c(c1)COC2=O	-61	12	3	-17	62*	.
CC(C)NC(=O)Nc1ccc2c(c1)C(=O)N([C@@H](C)CO)C[C@@H](C)[C@H](CN(C)C(=O)CCC(F)(F)F)OCCCC[C@H](C)O2	.	.	.	-8	.	.
FC(F)(Cl)c1nnc2ccc(Cl)nn12	-14	-8	3	74*	16	.
Cc1ccc(C(=O)Sc2cccccc2=O)cc1	-82	34	-10	43	83*	-52
C[C@@H]1CN([C@H](C)CO)S(=O)(=O)c2ccc(-c3ccc(F)cc3)cc2O[C@H]1CN(C)C	.	-7	.	.	.	-1
C[C@@H]1CCCCO[C@H](CN(C)C(=O)Nc2ccc(C(F)(F)F)cc2)[C@H](C)CN([C@@H](C)CO)C(=O)c2cc(NS(=O)(=O)c3ccc(F)cc3)ccc2O1	.	15	.	68*	.	-1
Cc1ccc(-c2c[n+](Cc3ccc(Cl)c(Cl)c3)c3n2CCC3)cc1	-71	.	-2	80*	72*	.
C[C@@H]1CN([C@H](C)CO)S(=O)(=O)c2ccc(C#Cc3ccc(F)cc3)cc2O[C@@H]1CN(C)S(=O)(=O)c1ccc(F)cc1	.	3	.	.	.	-4
O=C(NCC1OCCc2ccccc21)c1ccc(NC(=O)c2ccc(Cl)cc2)cc1 (stereo not drawn)	-70	.	-8	34	69*	.
Nc1nc(NCc2ccccc2)nc(NCc2ccccc2)c1[N+](=O)[O-]	9	.	0	2	-5	.
Cc1ccc(NC(=O)NC(=O)N(c2ccccc2)S(C)(=O)=O)cc1	.	.	.	.	-43	76*
O=S(=O)(Nc1cc(Sc2ncn[nH]2)c(O)c2ccccc12)c1ccccc1	-36	38	0	111*	40	.
Cc1nc(CCNS(=O)(=O)c2cccs2)cs1	5	.	.	.	-4	-5
CC(=O)Nc1ccc(S(=O)(=O)NC2=C(N3CCN(C)CC3)C(=O)c3ccccc3C2=O)cc1	-84	3	1	16	83*	-1
COc1ccc(/C=C/C(=O)O/N=C(\N)c2ccccc2)cc1OC	40	-75	46*	-60	-39	.
CCOc1cccc(-c2nc3cc(C)ccc3o2)c1	39	.	.	.	-42	50*
CCOC(=O)c1cccc(NC(=O)/C=C/c2ccc([N+](=O)[O-])cc2)c1	-12	60*	0	7	13	.
Cc1cccc(C(=O)NNC(=O)c2ccc(F)cc2)c1	15	-11	3	-18	-15	.
NC(=O)NCC#Cc1ccc2c(c1)[C@]1(C(=O)N2)[C@H](c2ccc(O)cc2)N2[C@H](c3ccccc3)[C@H](c3ccccc3)OC(=O)[C@H]2[C@@H]1C(N)=O	.	-1	.	4	.	.
CN(CC1CCCN(CCc2ccccc2F)C1)C(=O)c1ccoc1 (stereo not drawn)	-4	-7	1	-7	0	-3
Cc1cccc2c1OCC/C2=N\NC(=O)COc1ccccc1Cl	95*	.	.	.	-92	70*
OC(c1ccc(F)cc1)c1ncc(-c2ccc3ccccc3c2)[nH]1 (stereo not drawn)	.	-126	2	-131	.	76*
COc1ccc(/C(O)=C2/C(=O)C(=O)N(c3ccccn3)C2c2ccc(F)cc2)cc1 (stereo not drawn)	84*	-16	1	-24	-82	23
CC(=O)c1ccc(S(=O)(=O)Nc2cccc(-c3ccc(N4CCOCC4)nn3)c2)cc1	58	-23	12	.	-53	33
O=C(Nc1ccccn1)c1sc2cc([N+](=O)[O-])ccc2c1Cl	.	-63	13	-69	-55	42*
SMILES	MITF TRPM1 HTS	EWS-Fli block	Wnt act	PAX8 inh HTS	TRPM1 prom inh	esBAF inh
CN(C)c1cccc(-c2nnc(SCCCC#N)o2)c1	43	.	41*	.	-39	13
O=C(O)CC1=C(O)C(=O)N(c2ccccc2)C1c1ccc(Cl)cc1 (stereo not drawn)	-7	.	-1	.	7	9
Cc1cc(C)c2[nH]c(O)c(N=NC3=NC(=O)CS3)c2c1	17	4	5	14	-13	-2
Nc1nonc1C(=O)N/N=C\c1cc2c(cc1Cl)OCO2	-2	.	0	2	4	17
C[C@@H]1CN([C@H](C)CO)C(=O)c2cc(NC(=O)Nc3ccc4c(c3)OCO4)ccc2O[C@@H](C)CCCCO[C@@H]1CN(C)C(=O)CCC(F)(F)F	.	-22	.	-30	.	18
O=C(C[C@@H]1CC[C@H]2[C@@H](COC[C@@H](O)CN2S(=O)(=O)c2ccc(Cl)cc2)O1)N[C@@H]1CCN(Cc2ccccc2)C1	.	5	.	17	.	0
O=c1/c(=C\c2cccnc2)sc2nc3ccccc3n12	38	-30	15	.	-32	66*
COc1ccccc1C(=O)Nc1nc2ccccc2s1	.	93*	-8	101*	81*	-84
C[C@]12CCC3C4(C=CC5(C=C4C(=O)c4ccc(F)c(F)c4)C[C@@H](O)CC[C@]35C)C1CC[C@@]2(O)CN1CCC(C(N)=O)CC1 (stereo partly drawn)	.	10	.	12	.	.
CC(=O)Nc1cnc(-c2ccc3c(c2)OCO3)cn1	.	-45	40*	-151	.	19
c1coc(CSc2ncnc3c2oc2ccccc23)c1	.	-73	35*	-55	-29	56*
C[C@@H]1CCCCO[C@@H](CN(C)S(C)(=O)=O)[C@H](C)CN([C@@H](C)CO)C(=O)c2cc(NC(=O)Cc3ccccc3)ccc2O1	.	-3	.	5	.	3
Cc1cc(C(=O)N2CCc3ccccc3C2)c(C)o1	29	-59	-2	-96	-33	52*
CC1CN(C(=O)c2ccc(-c3ccccc3Cl)o2)CC(C)O1 (stereo not drawn)	67	-26	3	-78	-67	33
Cc1cccc(NC(=O)c2cc3ccccc3c(=O)o2)n1	57	-60	52*	-188	-55	10
CCCNC(=O)N1C[C@@H]2[C@H](c3ccccc31)[C@@H](CO)N2C(=O)NCCC	.	-4	.	-17	.	-3
O=C(Nc1ccccc1)Nc1cccc2ccccc12	20	-18	18	14	-21	11
CCOC(=O)c1c(NCC2CCCO2)c2ccccc2[nH]c1=O (stereo not drawn)	40	.	.	.	-37	.
Cc1ccc(NC(=O)/C=C/c2ccc3c(c2)OCO3)nc1	?	-13	30*	-163	-81	.

Screening results deposited in PubChem by Broad Institute.
